Compound activity: PubChem, several laboratories
Rows were chosen to be rich in hits. Some 4.1% of all compounds tested hit in one or more screens of this group.
LMP1 NFkB inh = EBV LMP1-driven NF-kappaB luciferase reporter inhibitors, primary screen, cell-based, luminescence, single point; LMP1-induced NF-kappaB luciferase reporter cells; inhibition, % at 12.5 µM; actives 0.69% (n = 350,000); in the data active = inhibition above about 41%
Shn3 3UTR inh = reduction of Shn3 3'UTR firefly luciferase signal, primary screen, Schnurri-3 inhibitor project, cell-based, Clone20 osteoblasts, set 2. inhibition, % at 12.5 µM. Clone20 osteoblast Shn3 3'UTR firefly luciferase, 24 h. actives 0.52% (n = 360,000);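 active = mean inhibition of at least 75% with every replicate also reaching 75%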
TWEAK-Fn14 inh = inhibitors of TWEAK-Fn14 signaling, primary screen, luciferase reporter cells, uHTS | AID 1159606, 2016 | TWEAK-stimulated Fn14 reporter cells, luciferase luminescence, 8 h | inhibition, % at 10 µM | actives 2% (n = 360,000); in the data active = inhibition above about 50%
TROY NFkB inh = inhibitors of TROY-driven NF-kB signaling, primary screen, Q293 LMP1-TROYcd cells, NF-kB luciferase, uHTS. Q293 LMP1-TROYcd NF-kB luciferase reporter, 4 h. inhibition, % at 10 µM. actives 0.98% (n = 360,000);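 active = compounds whose plate-normalised and pattern-corrected inhibition of the luciferase reporter signal at the single screening dose is 50% or more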
MITF TRPM1 inh = inhibitors of MITF-dependent TRPM1 promoter reporter, primary screen, cell-based, SK-MEL-5, single point, luciferase; actives 0.83% (n = 330,000); SK-MEL-5 TRPM1 promoter luciferase, 24 h; inhibition, % at 12.5 µM;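 active = mean inhibition across replicates of 60% or more, whatever share of single replicates reaches that level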
Peg3 prom inh = Peg3 promoter-driven luciferase inhibitors, primary screen, cell-based, HeLa, luciferase luminescence. HeLa PEG-Prom luciferase reporter, overnight. inhibition, % at 20 µM. actives 1.7% (n = 360,000);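 active = inhibition of at least 50% at 20 µM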
Of the large screens only hits and unclear results are named; the others gave an inactive call.

Cc1cc(C)c(S(=O)(=O)Nc2ccc(OCC(=O)O)cc2)c(C)c1	none
c1coc(CN(Cc2ccco2)c2ncnc3c2oc2ccccc23)c1	TWEAK-Fn14 inh 65.5
O=C(c1ccc(-n2cccn2)cc1)N1CCc2c([nH]c3ccccc23)C1c1ccccn1 (configuration not stated)	none (no result: Shn3 3UTR inh)
COC(=O)C1=C(C)N(Cc2ccccc2)C(=NCc2ccccc2)N[C@H]1c1cccc(C(F)(F)F)c1	MITF TRPM1 inh 89, Peg3 prom inh 99
COc1ccc(C(=O)c2ccc(Cl)cc2)c2ccccc12	none
O=C(c1cn(Cc2ccccc2)nc1-c1cccnc1)N1CCN(Cc2ccccc2)CC1	Peg3 prom inh 98
O=C(NCCc1ccc(Cl)cc1)C12CC3CC(CC(O)(C3)C1)C2	LMP1 NFkB inh 58
Cc1nnc(Sc2cc(C(=O)NC3CC3)c3ccccc3n2)s1	none
COc1ccc(-c2ccc(C(=O)Nc3cc(OC)c(OC)c(OC)c3)c3occc23)c(C)c1	none (no result: LMP1 NFkB inh, MITF TRPM1 inh)
CCn1ccnc1CN1CCC(n2nccc2NC(=O)c2ccccc2OC)CC1	none
O=C(c1cn(Cc2ccccc2)nc1-c1cccnc1)N1CCN(Cc2c(F)cccc2Cl)CC1	none
CC(C)C[C@H]1CN([C@@H](CC(C)C)CN2CCC[C@@H]2CN2C(=S)NC[C@@H]2Cc2ccc(O)cc2)C(=S)N1CCc1ccccc1	none (no result: LMP1 NFkB inh, MITF TRPM1 inh)
COc1cc(OC)c(OC)cc1CNC(=O)c1cccc(S(=O)(=O)N2CCc3ccccc3C2)c1	Shn3 3UTR inh inconclusive, TWEAK-Fn14 inh 81, TROY NFkB inh 51
Cc1ccc(C(=O)CSc2nnnn2C(C)C)c(C)c1	LMP1 NFkB inh 45.9, TWEAK-Fn14 inh 89.6, TROY NFkB inh 53.3
CC(C)Oc1ccc(C(=O)Nc2nnc(SCC(=O)N3CCOCC3)s2)cc1	LMP1 NFkB inh 70, TWEAK-Fn14 inh 50
C/C(CC(=O)Nc1ccc(Cl)cc1Cl)=N\NC(=O)c1cnccn1	none
O=C(N/N=C\c1cc(Cl)ccc1O)c1ccc(S(=O)(=O)N2CCCCC2)cc1	Shn3 3UTR inh 91, MITF TRPM1 inh 66
O=C(Nc1cccc(-c2cccc(Cl)c2)c1)C1CCN(Cc2ccc(CO)o2)CC1	Peg3 prom inh 54.5
Cc1csc(NC(=O)C2CCCCC2C(=O)O)n1 (configuration not stated)	none
O=C(Nc1ccccc1Cl)c1ccc(-c2ccccn2)s1	none
O=c1[nH]c(-c2ccccn2)cc2ccccc12	TWEAK-Fn14 inh 79
Cc1ccc(NC(=O)Nc2ccc3c(c2)OCO3)c(Br)c1	none
COc1ccc2oc(=O)c(/C(C)=N/Nc3nc(-c4cc(C)ccc4C)cs3)cc2c1	none
Cc1nn(C2CCS(=O)(=O)C2)c(Cl)c1/C=C/C(=O)OCC(=O)c1c[nH]c2ccccc12 (configuration not stated)	none
COc1ccc(N/C=C/C(=O)c2ccccc2)cc1	TWEAK-Fn14 inh 89.6
CC(C)[C@H](NS(=O)(=O)c1ccccc1)C(=O)Nc1ccccc1N1CCOCC1	none
COc1ccc2c(c1)N(C[C@H](C)CN(C)C)c1ccccc1S2	none
O=C(Nc1nccs1)C(c1ccccc1)N1CCCC1 (configuration not stated)	TWEAK-Fn14 inh 86
CCn1cc(C(=O)NCc2ccccc2)c(=O)c2cc(F)c(N3CCN(C(=O)c4ccco4)CC3)cc21	TWEAK-Fn14 inh 68, Peg3 prom inh 68
COc1ccc(N(CC(=O)Nc2ccc3c(c2)OCCO3)S(=O)(=O)c2cccnc2)cc1	TWEAK-Fn14 inh 57.1
COc1cc(OC)cc(-c2sc3ccc(OC)cc3c2-c2ccc(OCCN3CCCCC3)cc2)c1	Peg3 prom inh 90
CCn1c(/N=C/c2ccccc2NS(=O)(=O)c2ccc(C)cc2)nc2ccccc21	none
O=C(COC(=O)c1ccccn1)c1ccc([N+](=O)[O-])cc1	TWEAK-Fn14 inh 67
O=C(/C=C/c1ccccc1)N1CCN(CCN2C(=O)c3cccc4cccc(c34)C2=O)CC1	none
